Source: PubChem (National Center for Advancing Translational Sciences (NCATS))
NPC1 promoter act: activates the NPC1 promoter; AID 485313; Huh7 NPC1 promoter luciferase reporter, 24 h; Potency, µM (doses to about 9.22 µM), for inactives: at the top dose activation, hits mostly activators; 320,000 compounds, 2.4% hits; also: % of control where 0% means no effect; nearly all actives have a fitted effect of over 60% in size
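Huh7 reporter cells (NPC1 promoter driving luciferase) are dosed with compound for 24 h at 37 °C, 5% CO2; luciferase detection reagent is then added and luminescence measured after 10 min at ambient temperature.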
ELG1 genotox: inducers of genotoxicity in HEK293T ELG1-luciferase cells; HEK293T ELG1-luciferase reporter, luminescence, 16 h; Potency, µM (top dose mostly 46 µM), without a hit: at the highest dose activity change, positive = activation, most hits filed as activators; 330,000 compounds, 1.3% hits; AID 504466; also: % of control where 0% means no effect; nearly all actives have a fitted effect of over 60% in size
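Genotoxicity was scored as increased ELG1-luciferase reporter signal, measured by ONE-Glo luminescence (30 min, room temperature). Compound or vehicle exposure of the HEK293T reporter cells lasted 16 hr at 37°C.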
ELG1 repair inh: ELG1-dependent DNA repair inhibition; 330,000 compounds, 2.3% hits; HEK293T ELG1-luciferase reporter, luminescence, 16 h; DNA damage induced by 5-fluorouridine; Potency, µM (top dose mostly 46.1 µM), without a hit: at the top dose activity change, negative = inhibition, usual class: inhibitors; also: % is scaled to controls: 0 for no effect and ±100 for the full control effect; nearly all actives have a fitted effect of over 55% in size
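Cells (2,000 per well) received 5-fluorouridine plus test compound or DMSO and were incubated 16 hr at 37 °C, 5% CO2. Luciferase activity was read by luminescence 30 min after ONE-Glo addition; signal suppression marked inhibition of damage-induced ELG1 function.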
Rab9 promoter act: activates the Rab9 promoter. Huh7 Rab9 promoter-luciferase reporter, luminescence, 24 h. Potency, µM (top dose mostly 9.22 µM), for inactives: at the highest dose activation, negative = inhibition, usual class: activators. 320,000 compounds, 2.8% hits; also: % of control where 0% means no effect; nearly all actives have a fitted effect of over 60% in size
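Luminescence read-out: Huh7 cells stably expressing Rab9-luciferase, treated 24 h with compound at 37 °C, then lysed with luciferase reagent for 10 min at ambient before reading.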
FLuc modulator: firefly luciferase modulation, counter-screen for miR-21 project | 360,000 compounds, 6.9% hits | P08659 | Potency, µM (doses to about 57.5 µM), without a hit: at the top dose activity change, negative = inhibition, actives largely listed as inhibitors | purified FLuc, Km substrates, luminescence inhibition | AID 588342;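 also: plate controls were vehicle for no effect and reference inhibitor for full effect; nearly all actives have a fitted effect of over 55% in size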
Target sequence (P08659 whole entry, looked up): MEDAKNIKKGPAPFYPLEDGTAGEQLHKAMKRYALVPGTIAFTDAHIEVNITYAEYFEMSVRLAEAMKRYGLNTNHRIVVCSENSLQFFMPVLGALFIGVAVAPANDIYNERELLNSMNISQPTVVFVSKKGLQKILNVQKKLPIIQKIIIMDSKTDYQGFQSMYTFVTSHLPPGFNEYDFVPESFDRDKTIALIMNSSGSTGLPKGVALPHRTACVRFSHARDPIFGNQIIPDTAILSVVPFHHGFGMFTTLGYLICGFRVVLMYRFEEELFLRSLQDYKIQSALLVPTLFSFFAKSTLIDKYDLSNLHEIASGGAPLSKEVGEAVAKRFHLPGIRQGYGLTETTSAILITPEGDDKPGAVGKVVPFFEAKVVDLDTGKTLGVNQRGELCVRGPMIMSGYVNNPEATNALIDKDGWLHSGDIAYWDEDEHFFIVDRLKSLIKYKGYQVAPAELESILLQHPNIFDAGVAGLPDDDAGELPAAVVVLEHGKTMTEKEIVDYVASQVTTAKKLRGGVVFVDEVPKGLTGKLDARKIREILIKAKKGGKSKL
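Purified P. pyralis luciferase (10nM final) with 10uM D-luciferin and 10uM ATP (Km levels) in 50mM Tris acetate pH 7.5, 10mM Mg acetate, 0.01% Tween-20, 0.05% BSA; qHTS 6-point titration, ~60 µM downward; luminescence read.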
SMN2 splice enh: SMN2 splice variant enhancement | 210,000 compounds, 2.8% hits | AID 1458 | Potency, µM (series often up to 46.1 µM), for inactives: at the top dose activity change, positive = activation, usual class: activators | HEK293 SMN2-luciferase splicing reporter, luminescence, 30-36 h; also: % of control where 0% means no effect; nearly all actives have a fitted effect of over 55% in size
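HEK293 cells carry an SMN2 minigene-luciferase reporter in which exon 7 inclusion puts luciferase in frame. Cells were seeded at 2000 cells/well, attached for 10-12 hours, then exposed to compounds for 30-36 hours at 37C before ONE-Glo luminescence.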
Numbers without * were called inactive; u = inconclusive; x = no result shown; [ ] = remark or other dose. An excerpt weighted towards active compounds, which were near 9.4% of everything screened. Calls follow the shape of the dose curve; as a rule, active = well fitted curve in the direction sought with a large enough effect; inconclusive = small, poorly fitted or top-dose-only effect, or another doubt; inactive = no such curve, though single readings can be large; an effect the other way counts as inactive or inconclusive. Potency is read from the fitted curve at half-maximal effect.

SMILES	NPC1 promoter act	ELG1 genotox	ELG1 repair inh	Rab9 promoter act	FLuc modulator	SMN2 splice enh
Cc1ccc(-c2ccc(=O)n(CC(=O)NC(C)c3ccccc3)n2)cc1 (stereo unspecified)	x	x	x	x	0.0%	x
CCc1c(C)nc2ncnn2c1N1CCC(C(=O)Nc2ccccc2)CC1	-6.1%	-13.7%	20.6µM*	-8.7%	1.2%	-34.5%
O=[N+]([O-])c1ccc(N/N=C/c2ccc(OCc3cccc4ccccc34)cc2)nc1	20.6%	20.6µM*	u	-2.3%	2.0%	-20.1%
COC(=O)COc1ccc2oc(-c3ccc(OC)cc3)cc(=O)c2c1	x	x	x	x	u	21.6%
O=C(NCCCN1CCN(c2ccccc2F)CC1)c1ccc2nc(CCc3ccccc3)oc2c1	x	x	x	x	-11.3%	x
Cc1nc2ccc(NC(=O)CCC3CCCC3)cc2s1	u	u	u	u	12µM*	x
CC1Cn2cc(C(=O)Nc3cccc(C(F)(F)F)c3)c(=O)c3c(Cl)ccc(c32)O1 (stereo unspecified)	x	x	x	x	2.7%	x
C/C(=N\Nc1cc(C)nc(NCc2ccccc2)n1)c1cccc([N+](=O)[O-])c1	0.8%	-1.6%	-8.6%	-5.1%	12µM*	x
Cc1nc(S/C(=C/c2ccc(-c3cccc(Cl)c3)o2)C(=O)O)n[nH]1	0.2%	-4.4%	6.8%	3.6%	5.36µM*	-23.3%
CC(C)CNC(=O)O	x	x	x	x	x	-11.8%[9.22 µM]
CCOc1ccc(C(=O)NCCn2cc(SCC(=O)Nc3ccccc3)c3ccccc32)cc1	x	x	x	x	u	-16.9%
CC(=O)Nc1ccc(N=NN2CCOCC2)cc1	-3.8%	u	u	-1.6%	u	-35.4%
Cc1cc(NC(=O)c2n[nH]c(=O)c3ccccc23)ccc1Br	u	u	u	5.01µM*	4.6%	x
CCN=C(Nc1ccc2c(c1)OCO2)SC1CC(=O)N(c2ccccc2F)C1=O (stereo unspecified)	-0.8%	-2.0%	-25.3%	0.1%	-0.4%	-6.0%
COc1nccnc1NS(=O)(=O)c1ccc(N=Cc2c(C)[nH]n(-c3ccc(C)c(C)c3)c2=O)cc1	3.0%	12.4%	u	15.2%	15.1µM*	-19.0%
CCN(CC)CCN(Cc1cc2cc(C)ccc2[nH]c1=O)C(=O)Nc1ccccc1OC	-3.9%	-0.5%	-1.6%	-15.7%	-4.6%	-6.5%
CS(=O)(=O)N1CCC2(CC1)CN(Cc1nccs1)C2	x	x	x	x	x	-6.9%
O=C(COC(=O)c1ccccc1F)Nc1ccc2c(c1)OCCO2	0.7%	5.4%	17.6%	-3.8%	0.477µM*	x
O=C(NCc1ccc(-c2nc3ccccc3s2)cc1)c1cc2ccccc2o1	1.3%	12.0%	u	1.9%	u	x
COc1ccc(NC(=O)CSc2c(C(C)C)cnc3c2c(=O)n(C)c(=O)n3C)c(OC)c1	x	x	x	x	0.5%	x
O=[N+]([O-])c1ccc(NCc2ccccc2)nc1	28.4%	u	u	24.2%	21.3µM*	u
CCC(=O)Nc1ccc(C(=O)Nc2cccc(C)n2)cc1	3.55µM*	u	u	2.51µM*	16.9µM*	x
COc1cc(/C=N/Nc2ccc(Cl)nn2)cc(OC)c1O	0.1%	3.6%	11.7%	7.4%	13.5µM*	x
CCN(CC)CCCNC(=O)CCCn1ncn2c(cc3occc32)c1=O	x	x	x	x	-1.5%	-3.5%
O=C(NC1CCCCC1)c1ccc(CSc2nc3ccncc3n2Cc2cccc(F)c2)cc1	x	x	x	x	u	16.7%
SMILES	NPC1 promoter act	ELG1 genotox	ELG1 repair inh	Rab9 promoter act	FLuc modulator	SMN2 splice enh
O=C(Cc1ccccc1)Nc1ccc2[nH]ncc2c1	8.8%	-5.1%	u	0.7%	-18.4%	x
C/C(=N\Nc1ccc(Cl)c(C(=O)O)c1)c1cccc([N+](=O)[O-])c1	u	16.8%	u	u	19µM*	x
CN(C)S(=O)(=O)c1cc(NC(=O)CSc2nn(-c3ccc(Cl)cc3)c(=S)s2)ccc1Cl	-0.8%	1.1%	u	0.4%	6.0%	-62.8%
COC(=O)Cc1ccc(NC(=S)NC(C)(C)C)cc1	5.1%	3.1%	u	12.8%	13.5µM*	7.9%
COc1ccc(/C=C2\CCC(C3CCCC3)C2=O)cc1 (stereo unspecified)	3.98µM*	u	u	3.55µM*	0.477µM*	x
O=C(NCc1cccnc1)C1CCC(c2ccc(Cl)cc2)CC1 (stereo unspecified)	-10.3%	-7.1%	9.2µM*	-11.6%	-0.4%	x
CC(=O)Nc1ccccc1OCC(=O)c1ccc2c(c1)OCO2	3.55µM*	u	u	3.16µM*	-7.8%	x
Cc1cc(/C=N/n2c(COc3ccccc3C)nc3ccccc3c2=O)c(O)c([N+](=O)[O-])c1	5.3%	12.2%	3.0%	1.3%	23.9µM*	-97.3%
O=C(CSc1nnc(Nc2ccccc2)s1)NCc1ccco1	0.1%	-3.8%	u	10.3%	u	-17.3%
CC(C)c1ccc(Nc2c(-c3ccccn3)nc3ccccn23)cc1	x	x	x	x	-2.5%	-4.6%
O=C1C(Cl)=C(NC2CCCCC2)C(=O)N1c1ccc(Cl)cc1	13.9%	u	u	17.8%	4.78µM*	u
Cc1nc(-c2cccc(NC(=O)c3ccc(-n4cccn4)cc3)c2)cs1	-0.5%	-2.9%	u	-7.1%	6.75µM*	x
Cc1ccc2c(c1Br)C(O)(CC(=O)c1ccc(F)cc1)C(=O)N2 (stereo unspecified)	x	x	x	x	-5.9%	x
Cc1cc2c(c(=O)n1-c1ccccc1)C1O[C@](c3ccsc3)(Cc3cc(C#N)ccc31)O2	0.5%[1.84 µM]	x	x	0.7%[1.84 µM]	1.4%[11.5 µM]	x
COc1ccc(OC)c(NC(=O)C(C)n2nc(C)c3c(C)n(-c4ccccc4)nc3c2=O)c1 (stereo unspecified)	x	x	x	x	-5.3%	x
CCc1ccc(/C=N/NC(=O)c2cc(-c3cccc([N+](=O)[O-])c3)n[nH]2)cc1	-13.8%	9.1%	u	1.4%	0.3%	x
CCOc1ccccc1NC(=O)N1CCC2(CC1)Oc1ccccc1C(=O)N2Cc1ccccc1F	x	x	x	x	-1.0%	-22.7%
COC(=O)c1cc(NC(=O)Nc2cccc(Cl)c2)ccc1Cl	11.6%	-10.3%	-0.9%	8.6%	30.1µM*	-6.8%
COc1ccc(C(=O)/C=C/c2cc(OC)c(O)c(OC)c2)c(F)c1	-0.3%	-2.5%	8.2µM*	-17.0%	19µM*	x
COc1ccccc1NC(=O)CS(=O)(=O)c1cn(CC(=O)N2CCCC2)c2ccccc12	-3.1%	2.1%	-1.4%	x	3.6%	x
CCOC(=O)N1CCc2c(sc(NCc3cccs3)c2C(=O)Nc2ccc(OC)cc2OC)C1	x	x	x	x	13.5µM*	x
Clc1ccccc1Cn1nnc(-c2cccs2)n1	3.16µM*	18.4µM*	u	3.55µM*	15.1µM*	12.6µM*
Cc1ccc(S(=O)(=O)N2CCOCC2)cc1C(=O)NCCN1C(=O)S/C(=C\c2ccccc2Cl)C1=O	-0.5%	-1.9%	20.6µM*	-0.8%	u	-6.9%
